# Only some compounds are listed: those with a hit (about 6% of all), similar ones and a draw of the others.
# D1 agonist – agonists of human D1 dopamine receptor; activation, % at 2 µM; HEK293 T-REx D1 cells, calcium flux, agonist mode; P21728; 360,000 tested, 1% active; in the data active = activation above about 30%; note: 0% is about no effect
# Target sequence (P21728 whole entry, looked up): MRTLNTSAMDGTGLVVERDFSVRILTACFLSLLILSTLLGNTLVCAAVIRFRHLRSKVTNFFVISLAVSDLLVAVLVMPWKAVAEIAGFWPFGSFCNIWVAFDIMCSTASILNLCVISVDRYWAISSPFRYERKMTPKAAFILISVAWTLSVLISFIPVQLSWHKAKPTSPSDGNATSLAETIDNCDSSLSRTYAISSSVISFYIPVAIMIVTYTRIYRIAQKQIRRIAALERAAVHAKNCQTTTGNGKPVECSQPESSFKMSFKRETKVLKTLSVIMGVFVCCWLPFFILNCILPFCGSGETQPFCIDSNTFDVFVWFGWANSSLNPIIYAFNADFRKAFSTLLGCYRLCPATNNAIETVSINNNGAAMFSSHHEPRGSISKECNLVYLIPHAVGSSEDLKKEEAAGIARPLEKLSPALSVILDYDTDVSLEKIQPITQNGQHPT
#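 Inducible HEK293 T-REx D1 cells, force-coupled to calcium signalling, were plated at 4000 cells/well with tetracycline and held overnight at 30 C. After no-wash calcium dye loading, compound-evoked calcium rise over 180 s flagged agonists.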
# D1 antag – antagonists of human D1 dopamine receptor. HEK293 TREx D1 cells, calcium flux, dopamine EC80; active compounds read low. 360,000 tested, 3.2% active. activity change, negative = inhibition, % at 10 µM; in the data active = activity change below about -30%; note: % is set by controls: 0 for no effect and ±100 for the full control effect
#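 Inducible Hek293 Trex D1 cells (tetracycline, overnight, 30 C). Calcium dye 30–90 min RT. Antagonist mode: EC80 dopamine added after 180 s compound read.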
# DRD3 agonist – agonists of human D3 dopamine receptor; D3R DiscoveRx beta-arrestin cells, luminescence, 90 min; max activation, %; 410,000 tested, 0.58% active; AID 652048; P35462; in the data active = max activation above about 30%; note: 0% is about no effect
#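 Cells at 1500/well, incubated overnight, then treated with pinned compounds (dopamine as control) for 90 min at 37 degrees C. DiscoveRx reagent added for 30 - 60 minutes at room temperature; luminescence read.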
# DRD3 antagonist – D3 dopamine receptor (human) antagonism | AID 652054 | D3R cells, DiscoveRx beta-arrestin luminescence, antagonist mode; active compounds read low | max response, negative = inhibition, % | 360,000 tested, 2.5% active | P35462; in the data active = max response below about -50%; inconclusive = no clear call, values can overlap the other calls; note: % is set by controls: 0 for no effect and ±100 for the full control effect
#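 Cells plated overnight at 1500 cells/well, then exposed to library compounds with dopamine controls for 90 minutes at 37 degrees C. DiscoveRx reagent added for 30–60 minutes at room temperature; luminescence read, quantitative HTS format.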
# D1 PAM – enhances dopamine response at the human D1 receptor; P21728; HEK293 TREx D1 cells, calcium flux, dopamine EC20 potentiation; potentiation, % at 10 µM; 360,000 tested, 0.036% active; AID 504651; in the data active = potentiation above about 30%; note: 0% is about no effect
# Numbers without * were called inactive; ? = inconclusive; nt = no result given; ! = not confirmed by another sample.
SMILES,D1 agonist,D1 antag,DRD3 agonist,DRD3 antagonist,D1 PAM
Cc1c(Cl)c(-c2n[nH]c(=S)n2Cc2ccco2)nn1C,1.9,4.1,-1.3,-53.7*,0.5
O=C(CSc1nc2[nH]ncc2c(=O)[nH]1)NCc1ccccc1,0.5,19.1,-5.3,-59.5*,-9.3
O=S(=O)(c1cccc2ccccc12)N1CCN(c2ccc(Cl)c(Cl)c2)CC1,0.4,-21.4,71.5*,nt,-6.0
Cc1ccc2c(c1)N(C(=O)CCC(=O)NCCCN1CCC(Cc3ccccc3)CC1)CCO2,22.6,-40.4*,-10.3,?,-10.8
COc1ccc(OCC(=O)N2CCN(C(=O)c3ccco3)CC2)cc1,1.5,-5.7,-5.8,-54.0*,-0.9
C=CC1=C2C=C(C3CC3)N(CC3CC3)C=C2C(=O)C(C)(OC(=O)c2ccco2)C1=O (centres undefined),nt,nt,-8.2,0.0,nt
Cc1ccc(C(=O)NNC(=S)NC(=O)c2ccc(Cl)cc2Cl)cc1,153.6*,4.4,14.1,10.6,1.9
Cc1ccc(OCCCCN2CCc3ccccc3C2)cc1,2.2,-10.3,-19.2,-100.0*,-13.6
COc1cccc(CNC(=O)CSc2nc3ccccc3nc2Cc2ccc(C)cc2)c1OC,4.0,5.2,7.4,nt,-2.4
Cc1cc(C)c(/C=C/c2onc(C)c2S(=O)(=O)N2CCC(C(=O)Nc3ccc(Cl)c(C(F)(F)F)c3)CC2)c(C)c1,6.3,-11.3,5.7,nt,-1.4
CCOc1cc(CNC(=O)C2COc3ccccc3C2)cc(OCC)c1OCC (centres undefined),-0.3,0.0,-3.7,nt,-0.8
CCCCNC(=O)C1CCN(C/C(C)=C/c2ccccc2)CC1,7.2,-1.0,-12.6,-65.6*,-3.0
Cc1ccc(NC(=O)c2ccccc2NS(=O)(=O)c2ccc(Cl)s2)cc1,26.1,-44.4*,10.7,19.8,-0.4
C=CCc1ccccc1OCC(O)CN1CCN(Cc2ccc3c(c2)OCO3)CC1 (centres undefined),13.6,-71.3*,-7.1,-88.6*!,-9.7
CCCOc1cccc(C(=O)Nc2cc(-c3ccccc3)no2)c1,6.2,-0.1,-7.0,nt,-0.9
COC(=O)C1C(O)CCC2CN3CCc4c([nH]c5ccccc45)C3CC21 (centres undefined),2.1,-0.2,-12.5,?,-11.1
COc1ccc(/C=N/NC(=O)CCC(=O)Nc2ccccc2)cc1OC,1.2,2.1,-0.6,?,-1.4
Cc1ncc(CSSCc2cnc(C)c(O)c2CO)c(CO)c1O,nt,nt,-5.1,nt,nt
O=C(CSc1nc2c([nH]c3ccccc32)c(=O)n1-c1ccccc1)Nc1ccc2c(c1)OCO2,-0.2,0.8,-10.0,nt,-2.1
Cc1ccc(CN2CCCn3nc(C(=O)NCc4cc(C)ccc4C)cc3C2=O)cc1,13.2,8.5,-1.4,nt,0.8
O=C(OCC(=O)N1CCN(C(=O)c2ccco2)CC1)c1ccc(S(=O)(=O)N2CCCCC2)cc1,6.5,-57.5*,1.0,35.9,-15.7
CC(=O)Nc1ccc(C(=O)/C=C/c2ccco2)cc1,2.7,-76.9*,-2.8,-2.8,-4.7
O=C(COc1ccccc1)NCC1(N2CCCCC2)CCCCC1,-1.3,-66.1*,-7.2,2.0,3.2
CC(CNC(=O)c1ccc(Cn2c(=O)c3cccn3c3cccnc32)cc1)c1ccccc1 (centres undefined),1.8,-10.5,9.1,nt,-3.4
COC(=O)c1cc(OC)c(OC)cc1NC(=O)c1c(-c2ccccc2Cl)noc1C,1.9,1.0,44.3*,39.0,-4.2
COc1ccccc1C(=O)Nc1cccc(OCc2cc(=O)n3ccccc3n2)c1,-0.3,-13.6,-18.6,nt,-4.5
CCc1cccc(NC(=O)Cn2c(=O)n(CC3CCC(C(=O)NCCc4ccccc4)CC3)c(=O)c3ccccc32)c1 (centres undefined),4.5,-1.6,-4.2,nt,-0.7
CCOc1ccc(CN2CCN(S(=O)(=O)c3ccc(Cl)cc3)CC2)cc1,-0.4,2.9,-9.7,nt,2.2
CCc1c(C)c2cc3c(c(C)c2oc1=O)OCN(CCc1ccccc1F)C3,-0.3,-6.5,-34.9,nt,0.1
OC1CCCN(C(=S)NCc2ccccc2)C1 (centres undefined),-2.1,nt,-1.6,-73.2*,0.2
